Measured values: PubChem BioAssay (NCATS)
Records with an inconclusive call do not appear. Activity calls are given as the source filed them. Calls come from the whole dose curve; as a rule, active = well fitted inhibition curve with a large enough effect; inconclusive = small, poorly fitted or top-dose-only effect; inactive = flat fitted curve, though single readings scatter.

Columns and labels:
Assay in all cases: qHTS profiling for inhibitors of Plasmodium falciparum proliferation (AID 504749); note: nearly all actives have a fitted effect of over 60% in size
Conditions in all cases: P. falciparum in erythrocytes, SYBR Green DNA, 72 h; series mostly up to 12.8 µM
[1] = system: CP260
How it was run: (§1)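 Each compound contacts P. falciparum-infected red blood cells for 72 h at 37 C; lysis buffer (Tris, EDTA, saponin, Triton X, SYBR Green I) is added and fluorescence measured next morning; values normalized to controls.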

[2] = system: CP262
How it was run: as §1

[3] = system: CP265
How it was run: as §1

[4] = system: CP266
How it was run: as §1

[5] = system: CP268
How it was run: as §1

[6] = system: CP269
How it was run: as §1

[7] = system: CP286
How it was run: as §1

[8] = system: CP291
How it was run: as §1

[9] = system: CP297
How it was run: as §1

[10] = system: CP305
How it was run: as §1

[11] = system: CP315
How it was run: as §1

[12] = system: CP325
How it was run: as §1

[13] = system: CP329
How it was run: as §1

[14] = system: CP335
How it was run: as §1

[15] = system: DFO2036
How it was run: as §1

[16] = system: DIV14
How it was run: as §1

[17] = system: DIV17
How it was run: as §1

[18] = system: DIV30
How it was run: as §1

[19] = system: Dd2
How it was run: as §1

[20] = system: ECU
How it was run: as §1

[21] = system: FAB9
How it was run: as §1

[22] = system: GB4
How it was run: as §1

[23] = system: HB3
How it was run: as §1

[24] = system: ICS
How it was run: as §1

[25] = system: JCK
How it was run: as §1

[26] = system: N140
How it was run: as §1

[27] = system: P93_24
How it was run: as §1

[28] = system: P94_40
How it was run: as §1

[29] = system: PAD
How it was run: as §1

[30] = system: PC15
How it was run: as §1

[31] = system: PC26
How it was run: as §1

[32] = system: PC49
How it was run: as §1

[33] = system: SC27B
How it was run: as §1

[34] = system: TAB109
How it was run: as §1

[35] = system: TAB113
How it was run: as §1

[36] = system: TAB165
How it was run: as §1

[37] = system: W2
How it was run: as §1

Measured: Potency

O=C(O)[C@@H]1CCCN1
inactive: [1] | [2] | [3] | [4] | [5] | [6] | [7] | [8] | [9] | [10] | [11] | [12] | [13] | [14] | [15] | [16] | [17] | [18] | [19] | [20] | [21] | [22] | [23] | [24] | [25] | [26] | [27] | [28] | [29] | [30] | [31] | [32] | [33] | [34] | [35] | [36] | [37]
